# Compound activity: PubChem, National Center for Advancing Translational Sciences (NCATS)
# The sample as a whole holds a higher share of hits than the screen did.
# TDP1 cell CPT: DT40-hTDP1 cell growth loss with CPT; Potency, µM (titrated, usually from 46.2 µM), for the others: top-dose activity change, negative = growth inhibition, most hits filed as inhibitors; hit rate 12% among 420,000; chicken DT40 Tdp1-/-;hTDP1 cells + 20 nM CPT, ATP luminescence, 48 h; also: potency is read from the fitted curve at half-maximal effect; nearly all actives have a fitted effect of over 55% in size
#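 Chicken DT40 Tdp1-/- cells complemented with human TDP1, 400 cells/well, exposed to compounds plus 20 nM camptothecin for at least 48 h at 37 C; viability read as ATP content by CellTiter-Glo luminescence.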
# HT1080 IDH1KD tx: HT-1080 IDH1 knockdown cell toxicity (counter line). hit rate 2% among 360,000. HT-1080 IDH1 knockdown viability, ATP luminescence, 48 h. Potency, µM (series often up to 46.1 µM), for the others: at the highest dose activity, negative = toxicity, most hits filed as cytotoxic;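 also: potency is read from the fitted curve at half-maximal effect; 0% = DMSO wells and -100% = cell-free medium wells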
#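 Assay cells: HT-1080 with IDH1 knockdown, 750 per well, RPMI/5% FBS. Exposure: 48 h at 37 °C following 2 h pre-incubation. Read: CellTiter-Glo luminescence; fitted concentration-response, curve class assigned.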
# HT1080NT lethal: kills 2HG-producing HT-1080-NT fibrosarcoma cells. HT-1080-NT fibrosarcoma viability, CellTiter-Glo ATP luminescence, 48 h. Potency, µM (highest dose often 46.1 µM), inactives show at the top dose activity, negative = less viability, actives largely listed as cytotoxic. hit rate 1.6% among 360,000. AID 686970;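 also: NT is the 2HG producing partner of a matched IDH1 knockdown line; potency is read from the fitted curve at half-maximal effect; 0% = DMSO-treated cells and -100% = media-only wells without cells; nearly all actives have a fitted effect of over 55% in size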
#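 Viability of the 2HG-overproducing fibrosarcoma line after 48 hours of compound exposure at 37 degrees C was determined by luminescence with CellTiter-Glo, and concentration-effect curves were then fitted and categorized.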
# DT40 TDP1 no CPT: qHTS for Inhibitors of human tyrosyl-DNA phosphodiesterase 1 (TDP1): qHTS in cells in absence of CPT; DT40 Tdp1-/- hTDP1 cells, no CPT, ATP luminescence, 48 h; Potency, µM (titrated, usually from 46.2 µM), for the others: top-dose activity change, negative = growth inhibition, actives largely listed as inhibitors; hit rate 15% among 420,000; AID 686978, 2013; also: potency is read from the fitted curve at half-maximal effect; nearly all actives have a fitted effect of over 55% in size
#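 Chicken DT40 Tdp1-/- cells stably complemented with human TDP1 were seeded at 400 cells/well with DMSO in place of 20 nM camptothecin. After compound pinning, cells grew at least 48 hr at 37 °C; viability read by CellTiter-Glo luminescence.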
# 12-LOX inh: inhibitors of human 12S-lipoxygenase ALOX12; P18054; purified 12hLO, xylenol orange hydroperoxide absorbance; Potency, µM (highest dose often 108 µM), without a hit: top-dose activity change, negative = inhibition, usual class: inhibitors; hit rate 1.1% among 580,000; also: potency is read from the fitted curve at half-maximal effect
# Target sequence (P18054 whole entry, looked up): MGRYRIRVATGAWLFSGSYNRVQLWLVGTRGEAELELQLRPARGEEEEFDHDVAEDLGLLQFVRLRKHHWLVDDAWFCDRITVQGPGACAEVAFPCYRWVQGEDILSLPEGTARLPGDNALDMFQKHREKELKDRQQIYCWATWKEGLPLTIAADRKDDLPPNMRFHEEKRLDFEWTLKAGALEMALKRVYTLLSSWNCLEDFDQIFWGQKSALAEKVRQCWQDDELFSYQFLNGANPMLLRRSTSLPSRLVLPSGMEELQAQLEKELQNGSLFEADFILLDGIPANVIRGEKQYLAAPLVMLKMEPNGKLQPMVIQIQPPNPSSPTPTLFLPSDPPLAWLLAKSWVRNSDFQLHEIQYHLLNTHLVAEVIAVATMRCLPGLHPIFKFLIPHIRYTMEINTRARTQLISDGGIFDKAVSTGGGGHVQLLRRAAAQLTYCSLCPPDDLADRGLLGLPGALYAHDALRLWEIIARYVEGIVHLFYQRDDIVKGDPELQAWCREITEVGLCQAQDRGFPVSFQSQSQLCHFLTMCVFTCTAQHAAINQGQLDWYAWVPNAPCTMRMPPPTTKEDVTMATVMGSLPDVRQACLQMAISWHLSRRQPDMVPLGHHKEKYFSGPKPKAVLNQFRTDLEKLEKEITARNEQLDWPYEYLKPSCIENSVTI
#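 Purified human 12hLO (150 nM final) in 25 mM Hepes, 0.01% Triton X-100, pH 7.0 was preincubated 15 min at room temperature with compound. Then 40 uM arachidonic acid was added, 30 min. Hydroperoxide was read by Fe-XO absorbance ratio 573/405 nm.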
# IL-1B inflam inh: inflammasome signaling inhibition, IL-1 beta readout | hit rate 4.7% among 360,000 | activity change, % at 57.5 µM | THP-1 LPS/ATP IL-1B secretion, AlphaLISA, 16 h; active compounds read low; in the data active = activity change below about -50%; inconclusive = mostly about -30% to -49%
#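 Secreted IL-1B measured by AlphaLISA bead assay after 16 h compound exposure of THP-1 cells; compounds (final up to 57.5 uM) added 1 h before LPS (250 ng/mL) and ATP (1.25 mM) stimulation; lower signal means less secretion.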
# The depositor's hits bear a star; u = inconclusive; x = not tested or not shown; ! = a repeat was not active; [ ] = remark or other dose. Unless noted, calls follow the shape of the dose curve; as a rule, active = well fitted curve in the direction sought with a large enough effect; inconclusive = small, poorly fitted or top-dose-only effect, or another doubt; inactive = no such curve, though single readings can be large; an effect the other way counts as inactive or inconclusive. Unless noted, % is scaled to controls: 0 for no effect and ±100 for the full control effect.
SMILES,TDP1 cell CPT,HT1080 IDH1KD tx,HT1080NT lethal,DT40 TDP1 no CPT,12-LOX inh,IL-1B inflam inh
O=[N+]([O-])c1ccc(N2CCCCC2)c2ncccc12,-7%,-20%,-15%,u,-7%,-12
Cn1c(SCC(=O)Nc2ccccc2F)nc2c([nH]c3ccccc32)c1=O,15µM*,x,x,18µM*,0%,x
CNC(C)[C@H](O)c1ccccc1 (some centres not stated),-5%,x,x,-11%,x,x
COC(=O)C1=C(c2ccc(F)cc2OCc2ccccc2)C[C@@H]2CC[C@H]1N2C(=O)NCc1cc(C)oc1C(F)(F)F,21µM*,8%,0%,u,x,-18
CC12CCC3C(CCC4=CC(=O)CCC43C)C1CCC2=O (configuration not stated),x,x,x,x,-28%,x
C[C@H]1CCCC=CC2C[C@H](O)C[C@@H]2[C@H](O)C=CC(=O)O1 (some centres not stated),0.028µM*,x,x,0.15µM*,51%[57.4 µM],x
Cc1cccc(N2C(=O)NC(=O)/C(=C\c3cc(C)n(-c4sc5c(c4C#N)CCCC5)c3C)C2=O)c1C,u,16µM*,u,u,u,-138*
CSc1ccc(CN2CCN(c3ccccc3C)CC2)cc1,u,-21%,-19%,u,u,-17
N#CC(C#N)=Cc1ccc(O)c(O)c1,21µM*!,-20%,-3%,19µM*!,25µM*!,9
CCOc1ccccc1NC(=O)c1sc2nc3c(cc2c1N)CN(Cc1ccccc1)CC3,16µM*,x,x,23µM*,-4%,x
COc1cc(CN2CCc3nc(N4CCN(c5ncccn5)CC4)ncc3C2)cc(OC)c1OC,8.2µM*,x,x,8.2µM*,u,x
c1cncc(C2=NOC3(CCCN(CC4CCCC4)C3)C2)c1 (configuration not stated),x,x,x,x,12%[6.33 µM],x
c1ccc(CCN2CCOCC2)cc1,-14%,x,x,-13%,x,x
COc1ccc(C(=O)c2c(C)n(CCN3CCOCC3)c3ccccc23)cc1,u,x,x,24µM*,u,x
CN1CCc2cc3c(c4c2C1Cc1ccccc1-4)OCO3 (configuration not stated),-4%,-11%,-1%,-27%,-12%,-54*
CCOC(=O)C1(CCc2ccccc2)CCN(Cc2ccc(NC(C)=O)cc2)CC1,u,-4%,-2%,u,u,-6
C[C@]12CCC(=O)C=C1CC[C@@H]1[C@@H]2CC[C@@]2(C)[C@H]1CC[C@]2(C)O,u,-10%,5%,u,-14%,35
Cc1cc(OCC(=O)N2CCC(C(=O)O)CC2)c2c3c(c(=O)oc2c1)CCCC3,-6%,7%,1%,-6%,37%,4
COC(=O)[C@@H]1[C@@H](CO)[C@@H]2Cn3c(ccc(Br)c3=O)[C@H]1N2Cc1cc(F)ccc1F,x,x,x,x,-4%,x
Cc1cccc(-n2c(/C=C/c3c(C)[nH]c4ccccc34)nc3ccccc3c2=O)c1,u,x,x,u,0%,x
COC(=O)C1=C(c2cc3ccccc3o2)C[C@@H]2CC[C@H]1N2C(=O)NCc1ccc(F)cc1,u,u,-27%,x,u,-14
Cn1nc(C(=O)N[C@@H]2COCC[C@@H]2OCc2cscn2)c2ccccc21,x,x,x,x,19%,x
CCCS(=O)(=O)NC[C@H]1C[C@@H]2CCN1C[C@@H]2c1cc(-c2ccccc2)nn1C,x,x,x,x,68%[176 µM],x
O=c1[nH]c(=O)n(CCC2=CCCCC2)c(O)c1C=NC1CCN(Cc2ccccc2)CC1,15µM*,-11%,-21%,16µM*,148%,u
C=CCn1c(O)c(C=NC2CCN(Cc3ccccc3)CC2)c(=O)[nH]c1=O,-7%,11%,u,-20%,0%,0
SMILES,TDP1 cell CPT,HT1080 IDH1KD tx,HT1080NT lethal,DT40 TDP1 no CPT,12-LOX inh,IL-1B inflam inh
CCOCN(C(=O)CCl)c1c(C)cccc1CC,u,4%,-5%,u,u,-60*
COCC(C)N(C(=O)CCl)c1c(C)csc1C (configuration not stated),10%,x,x,-17%,x,x
COc1cc(O)c2c(c1)/C=C/C[C@H](O)[C@H](O)C(=O)CCC[C@H](C)OC2=O,u,4%,7%,u,1%,-81*
O=C1CO[C@H]2CN(Cc3cccnc3)C[C@H]2N1c1ccccc1,x,x,x,x,-18%[176 µM],x
CCN(CC)c1ccc(/C=C2\C(=O)NC(=O)N(Cc3ccco3)C2=O)cc1,1%,2%,4%,-28%,45µM*,u
CN1C(=O)C(=Cc2ccc(N3CCCCCC3)o2)C(=O)N(C)C1=S,u,1%,-2%,23µM*,-1%,-26
Cc1cccc(NC(=O)c2cc3c(=O)n4ccccc4nc3n2C)c1C,0.92µM*,x,x,0.65µM*,-11%,x
c1ccc(CN2CCc3nc4ccccc4cc3C2)cc1,u,0%,-13%,-18%,0%,-11
CC(C)C12CN3CN(C1)CC(C(C)C)(C3)C2=O,x,x,x,x,0%,x
COCC1CN(C)CC12CCNCC2 (configuration not stated),x,x,x,x,11%,x
Cc1cccc(CN2CCN(Cc3ccc(Cl)cc3)CC2)c1,u,-28%,-15%,21µM*,u,u
CCCCCCn1c(=O)c(C(=O)Nc2ncccc2O)c(O)c2ccccc21,5.2µM*,-3%,5%,5.2µM*,12%,10
Cn1nc(C2CCCCC2)cc1[C@H]1CN2CC[C@H]1C[C@@H]2CNS(C)(=O)=O,x,x,x,x,30%[176 µM],x
O=C(NC[C@H]1C[C@@H]2CCN1C[C@@H]2CN1CCN(c2ccc(F)cc2)CC1)Nc1cccc(F)c1,x,x,x,x,-7%,x
COC(=O)C1=C(c2cc3ccccc3o2)C[C@@H]2CC[C@H]1N2C(=O)NCc1cccc2ccccc12,u,-14%,-1%,16µM*,20%,-15
COCc1nnc2n1CCC(NC(=O)c1nn(C)c3ccccc13)CC2 (configuration not stated),x,x,x,x,45%,x
c1ccc(CCCN2CCN(CCOC(c3ccccc3)c3ccccc3)CC2)cc1,9.2µM*,23µM*,23µM*,13µM*,u,-16
COC1CC(OC2CCC3(C)C(CC[C@@H]4[C@@H]3CCC3(C)C(C5=CC(=O)OC5)C(OC(C)=O)CC43O)C2)OC(C)C1O (some centres not stated),x,x,x,x,-4%,x
O=C(Nc1ccc2n(c1=O)C[C@H]1C[C@@H]2CN(C(=O)c2ccccc2)C1)NC1CCCCC1,x,x,x,x,5%[176 µM],x
Cc1ccccc1-n1c(O)c(C=Nc2ccc(N(C)C)cc2)c(=O)[nH]c1=O,23µM*,-1%,0%,18µM*,-4%,-3
CC(=O)c1cccc(NC(=O)c2cccn(Cc3cccc(C)c3)c2=O)c1,23µM*,x,x,21µM*,-10%,x
